Screening data deposited in PubChem by Sanford-Burnham Center for Chemical Genomics.
Neddyl block: blocks human cullin neddylation. P61081+Q13564. TR-FRET cullin neddylation, biochemical. inhibition, % at 25 µM. actives 0.58% (n = 360,000); in the data active = inhibition above about 36%
NPR1 activator: GC-A (human) enzyme activation; P16066; HEK293 GC-A cells, cGMP TR-FRET, EC30 ANP; 0% at EC30 ANP, 100% saturating ANP; activation, % at 10 µM; actives 0.14% (n = 370,000); in the data active = activation above about 40%
NPR2 activator: GC-B (human) receptor activation; activation, % at 10 µM; P20594; HEK293-GC-B cells, CNP EC30, cGMP TR-FRET; 0% at EC30 CNP, 100% saturating CNP; actives 0.11% (n = 370,000);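 active = activation at 10 µM reaching about 35% in either raw or pattern-adjusted values, limit read from the data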
NadD block: NadD (S. aureus) enzyme inhibition | purified NadD enzyme, colorimetric absorbance read-out | inhibition, % at 20 µM | actives 0.78% (n = 360,000); in the data active = inhibition above about 26%
NadD conf: NadD (S. aureus) inhibition, single concentration confirmation; shares compounds with NadD block; purified S. aureus NadD, colorimetric enzyme assay; inhibition, % at 20 µM; actives 13% (n = 2,000); AID 624309; in the data active = inhibition mostly above about 42%, no sharp cut-off; inactive = mostly below about 42%
An asterisk follows results filed as active. This is a sample that favours compounds with a hit; in the whole collection about 1.5% have one here.

O=C(C1=C[C@@H]2[C@H]3C(=O)N(c4ccc(Cl)cc4)C(=O)[C@H]3[C@@H](C(=O)c3ccc(Cl)cc3)N2C=C1)c1ccccc1 was read as Neddyl block -25, NPR1 activator -2, NPR2 activator 3, NadD block 43* and NadD conf 0.
`c1ccc(CSC2=NCCCN2)cc1` gave Neddyl block 0, NPR1 activator 0, NPR2 activator -4 and NadD block -2.
Cc1ccc(-c2cc(C(=O)N/N=C/c3ccc([N+](=O)[O-])o3)c3ccccc3n2)o1 was read as NPR1 activator -2, NPR2 activator -5, NadD block 32* and NadD conf 8.
COc1ccccc1N1CCN(S(=O)(=O)c2ccc3c(c2)n(C)c(=O)c(=O)n3C)CC1 was read as NPR1 activator 3 and NPR2 activator -1.
Screening O=C(Cn1nc(-c2ccccc2)ccc1=O)Nc1ccc(N2CCN(C(=O)c3cccs3)CC2)cc1 returned Neddyl block -11, NPR1 activator -3, NPR2 activator -12, NadD block 29* and NadD conf 6.
Screening CCOc1cc(/C=C2\N=C(SCC)SC2=O)cc([N+](=O)[O-])c1OC(C)=O returned Neddyl block -47, NPR1 activator 4, NPR2 activator -6, NadD block 30* and NadD conf 3.
CCOC(=O)Cn1c(=NC(=O)c2sc3ccccc3c2Cl)sc2cc(S(N)(=O)=O)ccc21 was read as NPR1 activator -7, NPR2 activator -3, NadD block 51* and NadD conf -2.
Cc1ccccc1NC(=O)N(C)[C@H]1C[C@H]2c3[nH]c4c(-c5ccccc5)cccc4c3CCN2C[C@H]1[C@H](C)O was read as NPR1 activator -2 and NPR2 activator -5.
`CC(=O)O[C@H]1C=C[C@@H](C#Cc2ccc(C(C)(C)C)cc2)O[C@@H]1COC(=O)Nc1ccccc1` gave NPR1 activator 1 and NPR2 activator 9.
`O=c1c2ccccc2ncn1Cc1ccc2c(c1)OCO2` gave Neddyl block 4, NPR1 activator 4, NPR2 activator 6 and NadD block 0.
For CCCCCCn1c(N2CCCC2)nc2c1c(=O)[nH]c(=O)n2C the results were Neddyl block 4, NPR1 activator -8, NPR2 activator -4 and NadD block -2.
COC(=O)c1ccc2nc(-c3cccc(Cl)c3)c(Cc3ccccc3C(F)(F)F)n2c1 was read as NPR1 activator 7 and NPR2 activator 9.
COc1ccc(OCCSc2ncccn2)cc1 was read as Neddyl block -4, NPR1 activator 13, NPR2 activator 4 and NadD block 0.
`Cc1sc2nc(CN3CCCC3)nc(N3CCN(S(=O)(=O)c4cccc(F)c4)CC3)c2c1C` gave Neddyl block -5, NPR1 activator 0, NPR2 activator -6, NadD block 30* and NadD conf -11.
Screening CCN(CC)C(=O)CSc1ncnc2c(-c3cccs3)nsc12 returned Neddyl block 19, NPR1 activator -16, NPR2 activator 0, NadD block 34* and NadD conf 56*.
For O=[N+]([O-])c1ccc(Nc2cccc3c2[nH]c2c(-c4ccccc4)nccc23)c([N+](=O)[O-])c1 the results were Neddyl block -6, NPR1 activator -6, NPR2 activator -2, NadD block 44* and NadD conf 16.
O=C1CCCC2=C1C(c1ccco1)Nc1ccc(C(=O)c3ccccc3)cc1N2 (configuration not stated) was read as Neddyl block -21, NPR1 activator 4, NPR2 activator -13, NadD block 35* and NadD conf 2.
Cc1cc2nc(-c3ccc(SCC(=O)N4CCc5ccccc54)nc3)[nH]c2cc1C was read as Neddyl block -15, NPR1 activator 2, NPR2 activator 0, NadD block 33* and NadD conf 4.
Cc1ccc(OC(=O)N(C)C[C@H]2OCc3cn(nn3)CCCC(=O)N([C@@H](C)CO)C[C@@H]2C)cc1 was read as NPR1 activator 1 and NPR2 activator 1.
Screening Nc1nc(-c2cc(O)ccc2[N+](=O)[O-])cc(-c2ccccc2)c1[N+](=O)[O-] returned Neddyl block 7, NPR1 activator -19, NPR2 activator -3, NadD block 53* and NadD conf 8.
CCOC(=O)c1n[nH]n2c1nc(=O)c1ccccc12 was read as NPR1 activator -4, NPR2 activator -3 and NadD block -4.
Screening CCCCOc1ccc(-c2c(C#N)c(N)[nH]c(=S)c2C#N)cc1 returned Neddyl block -458, NPR1 activator 4, NPR2 activator 1, NadD block 31* and NadD conf 29.
For CC(C)C[C@H]1COc2cc(N3CCSCC3)ccc2S(=O)(=O)N1C the results were NPR1 activator 6 and NPR2 activator 7.
Screening O=C(/C=C/c1ccco1)c1ccc(NC(=O)C23CC4CC(CC(C4)C2)C3)cc1 returned Neddyl block -1, NPR1 activator -12, NPR2 activator -3, NadD block 33* and NadD conf 11.
`Cc1cc(O)c(-c2cc(C(=O)Nc3sc4c(c3C(=O)NCc3ccco3)CCC4)[nH]n2)cc1C` gave NPR1 activator 1, NPR2 activator 3, NadD block 36* and NadD conf -1.
For c1ccc(Cc2cnc(N3CCN(Cc4cccc(-c5ccsc5)n4)CC3)nc2)cc1 the results were NPR1 activator -1 and NPR2 activator 5.
Cn1ncc2c(Nc3ccc(Cl)cc3)ncnc21 was read as Neddyl block 30, NPR1 activator 2, NPR2 activator -6 and NadD block 2.
Screening COC(=O)[C@]12C[C@H](CC(=O)NCCC(C)C)C(=O)N(CCC3=CCCCC3)C1=C[C@H](C1CCCC1)O[C@@H]2C returned NPR1 activator -3 and NPR2 activator 1.
Screening C[C@H]1C2CC(OC(=O)Nc3ccccc3C(F)(F)F)C(C2)[C@H]2CCCCN21 (some centres not stated) returned NPR1 activator 1 and NPR2 activator -5.
For CCS(=O)(=O)Nc1ccc(C2=NN(C(=O)c3ccco3)C(c3ccco3)C2)cc1 (configuration not stated) the results were Neddyl block 20, NPR1 activator -17, NPR2 activator -9 and NadD block 0.
Cc1cc(-c2csc(NC(=O)c3ccc(C#N)cc3)n2)c(C)n1Cc1ccco1 was read as Neddyl block -5, NPR1 activator -7, NPR2 activator -1, NadD block 34* and NadD conf 24.
For Cc1cccc(NC(=O)CSc2nnc(SCc3ccc(Cl)cc3)s2)c1 the results were NPR1 activator -4 and NPR2 activator 5.
`COc1ccc(OCc2nnc(SCC(=O)Nc3cccc(C(C)=O)c3)o2)cc1` gave Neddyl block 7, NPR1 activator -1, NPR2 activator -5 and NadD block -7.
